Test results published in PubChem BioAssay AID1159580 (chemical genetic matrix, 2015).
Values joined by “and” are separate entries in the source; they are usually repeats but may differ in a detail not shown here. Identical values can stand only once. The whole screen tested about 5,500 compounds, of which about 2,000 (36%) were called active. Roughly 18% stayed inconclusive and do not appear here. No stated cut-off is given here; in the data, active means normalized growth mostly below about 0.91 (no sharp cut-off); inconclusive means no clear call, values can overlap the other calls; inactive means mostly above about 0.92. The list shows a part of the results.

Assay: chemical genetic growth profiling, strain panel (AID 1159580);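 further: tested at 20 µM; growth read once vehicle control cultures reached saturation at 30 °C; 1 = growth at the plate median or of vehicle wells; lower values mean less growth of the strain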
Conditions: growth OD
[1] = S. cerevisiae deletion strains, locus YAL013W, strain DEP1, active compounds read low
[2] = S. cerevisiae deletion strains, locus YAL040C, strain CLN3, active compounds read low
[3] = S. cerevisiae deletion strains, locus YCL061C, strain MRC1 (second series), active compounds read low
[4] = S. cerevisiae deletion strains, locus YDR363W, strain ESC2, active compounds read low
[5] = S. cerevisiae deletion strains, locus YER002W, strain NOP16, active compounds read low
[6] = S. cerevisiae deletion strains, locus YGR229C, strain SMI1, active compounds read low
[7] = S. cerevisiae deletion strains, locus YMR263W, strain SAP30, active compounds read low
[8] = S. cerevisiae deletion strains, locus YNL153C, strain GIM3, active compounds read low
[9] = S. cerevisiae deletion strains, locus YNL175C, strain NOP13, active compounds read low
[10] = S. cerevisiae deletion strains, locus YNL197C, strain WHI3, active compounds read low
[11] = S. cerevisiae deletion strains, locus YNL224C, strain SQS1, active compounds read low
[12] = S. cerevisiae deletion strains, locus YOR083W, strain WHI5 (second series), active compounds read low
[13] = S. cerevisiae deletion strains, locus YPL241C, strain CIN2, active compounds read low
[14] = S. cerevisiae deletion strains, locus YNL128W, strain TEP1, active compounds read low
[15] = S. cerevisiae deletion strains, locus YNL322C, strain KRE1, active compounds read low

Measured: normalized growth

NN=C(N)N
inactive: [1] 1.03 and 1.01 | [2] 0.987 and 0.992 | [3] 1 | [4] 1.03 | [5] 1.03 and 0.995 | [6] 1.03 | [7] 1.01 | [8] 1.01 | [9] 1.02 and 1.01 | [10] 1.01 | [11] 0.993 and 1.03 | [12] 1.02 and 1.01 | [13] 1.01

CCN(CC)c1ncnc2c1ncn2[C@@H]1O[C@H](COP(=O)(O)OP(=O)(O)C(Br)(Br)P(=O)(O)O)[C@@H](O)[C@H]1O
inactive: [2] 1.05 | [3] 1 | [4] 0.937 | [5] 1 | [6] 0.992 | [7] 0.991 | [14] 1 | [9] 0.992 | [10] 0.977 | [11] 0.971 | [15] 0.995 | [12] 0.979 | [13] 1.01

COc1cccc(OC)c1OCCNCC1COc2ccccc2O1 (stereo not given)
inactive: [1] 1.02 | [2] 0.995 | S. cerevisiae deletion strains, locus YBR021W, strain FUR4, active compounds read low 0.991 | S. cerevisiae deletion strains, locus YBR229C, strain ROT2, active compounds read low 1.01 | S. cerevisiae deletion strains, locus YCL029C, strain bik1, active compounds read low 0.982 | [3] 0.999 | S. cerevisiae deletion strains, locus YDL035C, strain GPR1, active compounds read low 1.01 | S. cerevisiae deletion strains, locus YDL074C, strain BRE1, active compounds read low 1.04 | S. cerevisiae deletion strains, locus YDL101C, strain DUN1, active compounds read low 1.03 | S. cerevisiae deletion strains, locus YDL134C, strain PPH21, active compounds read low 1.01 | S. cerevisiae deletion strains, locus YDL185W, strain tfp1, active compounds read low 0.991 | S. cerevisiae deletion strains, locus YDL192W, strain arf1, active compounds read low 0.99 | S. cerevisiae deletion strains, locus YDR101C, strain arx1, active compounds read low 0.965 | S. cerevisiae deletion strains, locus YDR150W, strain NUM1, active compounds read low 1.02 | S. cerevisiae deletion strains, locus YDR162C, strain NBP2, active compounds read low 1.04 | S. cerevisiae deletion strains, locus YDR318W, strain mcm21, active compounds read low 0.966 | [4] 0.955 | S. cerevisiae deletion strains, locus YDR388W, active compounds read low 0.983 | S. cerevisiae deletion strains, locus YDR502C, strain sam2, active compounds read low 0.995 | S. cerevisiae deletion strains, locus YEL061C, strain CIN8, active compounds read low 1.01 | [5] 1 | S. cerevisiae deletion strains, locus YER110C, active compounds read low 0.978 | S. cerevisiae deletion strains, locus YER155C, strain BEM2, active compounds read low 1.01 | S. cerevisiae deletion strains, locus YER167W, strain BCK2, active compounds read low 1 | S. cerevisiae deletion strains, locus YGL078C, strain dbp3, active compounds read low 0.991 | S. cerevisiae deletion strains, locus YGL086W, strain mad1, active compounds read low 0.974 | S. cerevisiae deletion strains, locus YGL248W, strain PDE1, active compounds read low 1.02 | S. cerevisiae deletion strains, locus YGR078C, strain PAC10, active compounds read low 1.03 | S. cerevisiae deletion strains, locus YGR135W, strain pre9, active compounds read low 0.975 | [6] 1.01 and 0.909 | S. cerevisiae deletion strains, locus YGR252W, strain gcn5, active compounds read low 0.907 | S. cerevisiae deletion strains, locus YHR030C, strain SLT2, active compounds read low 1.01 | S. cerevisiae deletion strains, locus YHR079C, strain IRE1 (second series), active compounds read low 0.978 | S. cerevisiae deletion strains, locus YHR094C, strain hxt1, active compounds read low 0.992 | S. cerevisiae deletion strains, locus YHR129C, strain ARP1, active compounds read low 1.01 | S. cerevisiae deletion strains, locus YHR200W, strain rpn10, active compounds read low 0.977 | S. cerevisiae deletion strains, locus YIL066C, strain RNR3, active compounds read low 1.01 | S. cerevisiae deletion strains, locus YIL073C, strain SPO22, active compounds read low 0.999 | S. cerevisiae deletion strains, locus YIL125W, strain kgd1, active compounds read low 0.97 | S. cerevisiae deletion strains, locus YIR030C, strain dcg1, active compounds read low 0.986 | S. cerevisiae deletion strains, locus YJL095W, strain BCK1, active compounds read low 0.992 | S. cerevisiae deletion strains, locus YJL134W, strain LCB3, active compounds read low 1.01 | S. cerevisiae deletion strains, locus YJL168C, strain set2, active compounds read low 0.98 | S. cerevisiae deletion strains, locus YJL187C, strain SWE1 (second series), active compounds read low 1.02 | S. cerevisiae deletion strains, locus YJR043C, strain POL32, active compounds read low 1.01 | S. cerevisiae deletion strains, locus YJR075W, strain HOC1, active compounds read low 1.01 and 0.99 | S. cerevisiae deletion strains, locus YKL009W, strain mrt4, active compounds read low 1 | S. cerevisiae deletion strains, locus YKL068W, active compounds read low 0.995 | S. cerevisiae deletion strains, locus YKL085W, strain MDH1 (second series), active compounds read low 1.03 | S. cerevisiae deletion strains, locus YKL085W, strain MDH1, active compounds read low 1.03 | S. cerevisiae deletion strains, locus YKL190W, strain CNB1, active compounds read low 1.01 | S. cerevisiae deletion strains, locus YKR001C, strain vps1, active compounds read low 0.999 | S. cerevisiae deletion strains, locus YLR039C, strain RIC1, active compounds read low 1.11 | S. cerevisiae deletion strains, locus YLR058C, strain SHM2, active compounds read low 1.02 | S. cerevisiae deletion strains, locus YLR102C, strain apc9, active compounds read low 0.983 | S. cerevisiae deletion strains, locus YLR262C, strain YPT6, active compounds read low 1.16 | S. cerevisiae deletion strains, locus YLR268W, strain sec22, active compounds read low 0.98 | S. cerevisiae deletion strains, locus YLR330W, strain CHS5, active compounds read low 1.01 | S. cerevisiae deletion strains, locus YLR342W, strain FKS1 (second series), active compounds read low 0.965 | S. cerevisiae deletion strains, locus YLR371W, strain rom2, active compounds read low 0.982 | S. cerevisiae deletion strains, locus YLR418C, strain cdc73, active compounds read low 0.983 | S. cerevisiae deletion strains, locus YML016C, strain PPZ1, active compounds read low 1.01 | S. cerevisiae deletion strains, locus YML032C, strain rad52, active compounds read low 0.96 | S. cerevisiae deletion strains, locus YML124C, strain tub3, active compounds read low 0.989 | S. cerevisiae deletion strains, locus YMR078C, strain ctf18, active compounds read low 0.985 | S. cerevisiae deletion strains, locus YMR223W, strain ubp8, active compounds read low 0.963 | [7] 1.02 and 0.998 | S. cerevisiae deletion strains, locus YMR307W, strain GAS1, active compounds read low 1.08 and 0.993 | S. cerevisiae deletion strains, locus YNL067W, strain RPL9B, active compounds read low 1.02 | [14] 1.02 and 1.01 | [8] 1.03 | [9] 1.02 | [10] 1.04 | [11] 0.999 | S. cerevisiae deletion strains, locus YNL233W, strain BNI4, active compounds read low 1.02 | S. cerevisiae deletion strains, locus YNL250W, strain rad50, active compounds read low 1.01 | S. cerevisiae deletion strains, locus YNL271C, strain bni1, active compounds read low 0.983 | S. cerevisiae deletion strains, locus YNL298W, strain CLA4, active compounds read low 0.977 | S. cerevisiae deletion strains, locus YNL307C, strain MCK1, active compounds read low 0.975 | [15] 1.02 and 0.982 | S. cerevisiae deletion strains, locus YNR052C, strain pop2, active compounds read low 0.966 | S. cerevisiae deletion strains, locus YOL006C, strain TOP1, active compounds read low 1.03 | S. cerevisiae deletion strains, locus YOL012C, strain htz1 1.66 | S. cerevisiae deletion strains, locus YOL147C, strain pex11, active compounds read low 0.991 | S. cerevisiae deletion strains, locus YOR061W, strain CKA2, active compounds read low 1.02 | S. cerevisiae deletion strains, locus YOR069W, strain VPS5, active compounds read low 1.01 | [12] 1.02 | S. cerevisiae deletion strains, locus YOR136W, strain idh2, active compounds read low 0.992 | S. cerevisiae deletion strains, locus YOR144C, strain elg1, active compounds read low 0.994 | S. cerevisiae deletion strains, locus YOR184W, strain ser1, active compounds read low 0.954 | S. cerevisiae deletion strains, locus YOR316C, strain cot1, active compounds read low 0.988 | S. cerevisiae deletion strains, locus YPL055C, strain LGE1, active compounds read low 1.07 and 0.961 | [13] 1.01 | S. cerevisiae deletion strains, locus YPR119W, strain clb2, active compounds read low 0.983 | S. cerevisiae deletion strains, locus YPR141C, strain kar3, active compounds read low 0.987 | S. cerevisiae deletion strains, locus YPR163C, strain tif3, active compounds read low 0.985 | S. cerevisiae deletion strains, locus YPR167C, strain met16, active compounds read low 0.986 | S. cerevisiae deletion strains, strain wtn01, active compounds read low 0.988 | S. cerevisiae strains, strain wild type, active compounds read low 1.01
